Data as given in PubChem BioAssay AID449762 (Southern Research Specialized Biocontainment Screening …, 2010).
“And” between values parts separate entries of the source, which are not always exact repeats. Identical values can stand only once. Among all 330,000 compounds or so, about 1,900 (0.58%) were called active. Another 4% or so got no clear call; they are omitted. The list is a sample of the results. Entries with a potency or affinity are not part of this list. Values without a mark were called inactive. Cut-off read from the data, not from the text of the source: inconclusive = inhibition above about 70% without an active follow-up result; inactive = below that.

Assay: M. tuberculosis growth inhibition, HTS (AID 449762);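 note: bacterial growth assessed after seven days of incubation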
Conditions: M. tuberculosis H37Rv growth inhibition, 7H9 media; at 25 µM; hits give high values
With `FC(F)Oc1ccc(NC(=S)Nn2cnnc2)cc1` the inhibition was -3%.
With `COc1ccc(CNC(=O)C[C@H]2C(=O)N(c3ccccc3)C[C@@H]2Cc2ccccc2)cc1` the inhibition was 0.74%.
`CC1Cc2ccccc2N1C(=O)CSc1nc2ccccc2n1CC(=O)N1CCOCC1` (centres undefined) gave an inhibition of 7.22%.
In the case of `C=CCNC(=O)c1onc(CSc2ccc(Cl)cc2)c1C(=O)NCC=C`, the inhibition was 27.7%.
In the case of `C=CCNC(=O)c1onc(CSc2ccc(OC)cc2)c1C(=O)O`, the inhibition was 4.85%.
Work on `CCN(CC)S(=O)(=O)c1ccc(N2CCCC2)c(NC(=O)C2=COCCO2)c1` yielded an inhibition of -7.17%.
In the case of `Cn1c(CSCc2ccc(F)cc2)n[nH]c1=S`, the inhibition was -6.48%.
In the case of `FC(F)(F)c1cccc(-c2cc(C3CCNCC3)[nH]n2)c1`, the inhibition was 6.36%.
In the case of `COC(=O)CCN1CCC(c2cc(-c3cccc(C(F)(F)F)c3)n[nH]2)CC1`, the inhibition was 5.38%.
In the case of `O=C(CC1C(=O)NCCN1Cc1ccc(F)cc1)NCCCn1cccn1` (centres undefined), the inhibition was -1%.
`O=S(=O)(NCCc1cn2ccccc2n1)c1ccc2c(c1)OCCO2` gave an inhibition of -2.59%.
Work on `Cc1c(C(=O)NCc2ccc(S(N)(=O)=O)cc2)oc2ccc(Cl)cc12` yielded an inhibition of -4.55%.
With `COc1cc2nc(N3CCN(C(=O)c4ccco4)CC3)nc(N)c2cc1OC` the inhibition was -7.62% and 1.49%.
`COc1cc2nc(Nc3ccc(F)cc3)nc(N)c2cc1OC` gave an inhibition of 23.2%.
In the case of `COc1cc2nc(N3CCNCC3)nc(N)c2cc1OC`, the inhibition was -16.4%.
`COc1cc2nc(Nc3cccc(F)c3)nc(N)c2cc1OC` gave an inhibition of 34.9%.
Work on `CCn1c(O)c(N=Nc2cccc(S(=O)(=O)N3CCOCC3)c2)c(=O)n(CC)c1=S` yielded an inhibition of -2.11%.
For `O=C(Nc1cccc(C(=O)N2CCCc3ccccc32)c1)c1ccccc1`, the inhibition was 6.88%.
In the case of `COc1ccccc1C(=O)NC(=O)Nc1c(C)cc(C)cc1C`, the inhibition was 1.95%.
`COc1ccc(-c2nc(-c3ccncc3)no2)c(OC)c1` showed an inhibition of 4.47%.
With `COc1ccc(S(=O)(=O)N2CCC(c3cc(-c4cccc5ccccc45)n[nH]3)CC2)cc1` the inhibition was 66.5%.
For `COc1ccc(S(=O)(=O)Nc2c(F)cccc2F)cc1`, the inhibition was 6.44%.
`COc1cccc(NS(=O)(=O)c2nc3nc(C)cc(C)n3n2)c1` showed an inhibition of -2.88%.
`COc1ccc(CNS(=O)(=O)c2cc3c4c(c2)C(C)C(=O)N4CCC3)cc1` (centres undefined) gave an inhibition of -1.95%.
In the case of `COc1ccc(CCC(=O)NCCS(=O)(=O)N2CCN(c3ccccc3F)CC2)cc1`, the inhibition was 9.75%.
With `CN1CCCN(C(=O)c2cccc(Br)c2)CC1` the inhibition was -4.86%.
For `CC(C)Nc1nc(-c2ccccn2)nc(-c2ccccc2)c1C#N`, the inhibition was -1.18%.
Molecule `c1ccc(-c2nnc(-c3ccccn3)c(-c3ccccn3)n2)nc1` has an inhibition of 0.73%.
In the case of `c1ccc(-c2ccccn2)nc1`, the inhibition was 11.8%.
`c1ccc(-c2nc(-c3ccccn3)nc(-c3ccccn3)n2)nc1` gave an inhibition of 14.8%.
For `O=C(NCC(c1cccnc1)N1CCN(c2ccc(F)cc2)CC1)Oc1ccccc1` (centres undefined), the inhibition was -8.33%.
`CCc1cccc(NC(=O)CCCN2C(=O)NC(C)(C)C2=O)c1` showed an inhibition of -11.7%.
Work on `C[C@@H]1CCCCCCCCC(=O)OCCN(C(=O)OC(C)(C)C)[C@H](C)CCCCCCCCC(=O)OCCN1C(=O)OC(C)(C)C` yielded an inhibition of 3.06%.
`C[C@@H]1CCCCCCCCC(=O)OCCN(C(=O)OC(C)(C)C)[C@H](C)CCCCCCCCC(=O)OCCN(C(=O)OC(C)(C)C)[C@H](C)CCCCCCCCC(=O)OCCN(C(=O)OC(C)(C)C)[C@H](C)CCCCCCCCC(=O)OCCN1C(=O)OC(C)(C)C` showed an inhibition of -0.93%.
`COc1ccc(N2CCN(C(=O)CCNS(=O)(=O)c3ccc(C)cc3)CC2)cc1` showed an inhibition of -1.98%.
Molecule `C[C@H](NC(=O)N1CCn2c1nc1ccccc12)C(=O)N1CCCCC1` has an inhibition of -4.78%.
`CN(CCOc1ccccc1)C(=O)C1CCC(=O)N(CCCN2CCOCC2)C1` (centres undefined) gave an inhibition of 14.5%.
Work on `Nc1nc2ccccc2n1CCOc1ccc(Cl)cc1` yielded an inhibition of 9.81%.
Molecule `Nc1nc2ccccc2n1CCOc1ccc(F)cc1` has an inhibition of 41.5%.
With `CN(C)S(=O)(=O)c1cc(NC(=O)CN2CCN(c3ccccc3)CC2)ccc1Cl` the inhibition was 1.87%.
Molecule `CN=C1NN=C(c2cc(C)n(-c3c(C)n(C)n(-c4ccccc4)c3=O)c2C)CS1` has an inhibition of 10.5%.
In the case of `c1ccc2c(C3=NNC(=NC4CC4)SC3)c[nH]c2c1`, the inhibition was -4.02%.
For `CCN=C1NN=C(c2c[nH]c3ccccc23)CS1`, the inhibition was 0.3%.
Molecule `Cc1cc(C2=NNC(=NC3CC3)SC2)c(C)n1-c1c(C)n(C)n(-c2ccccc2)c1=O` has an inhibition of 0.5%.
Work on `COc1ccc(CC(=O)Nc2ccc(C#N)c(Cl)c2)cc1S(=O)(=O)N1CCOCC1` yielded an inhibition of 3.7%.
Work on `COc1ccnc(Oc2ccc(F)cc2)c1C(=O)N/C=N/OCc1cccc(F)c1` yielded an inhibition of 24.6%.
In the case of `C=C(C)CSc1nnc2n(C)c(=O)c3c4c(sc3n12)CCC4`, the inhibition was 4.7%.
Work on `CCCSc1nnc2n(C)c(=O)c3c4c(sc3n12)CCC4` yielded an inhibition of 9.4%.
`NC(=O)CSc1nc(N)c2c3c(sc2n1)CCCCC3` gave an inhibition of 42.6%.
Work on `CC(=O)N1CCN(c2nc(C)nc3sc4c(c23)CCC(C)C4)CC1` (centres undefined) yielded an inhibition of -0.41%.
For `Cc1nc(N2CCN(C(=O)c3cnccn3)CC2)c2c3c(sc2n1)CC(C(C)(C)C)CC3` (centres undefined), the inhibition was -2.07%.
In the case of `CC(C)(C)C1CCc2c(sc3nc(SCC(=O)O)nc(N)c23)C1` (centres undefined), the inhibition was 6.02%.
With `CC(C)(C)[C@H]1COC(=O)[C@@H](Cc2ccc(F)cc2)C/C=C\C[C@@H](CC(=O)N[C@@H](CO)Cc2ccccc2)C(=O)N1` the inhibition was -8.38%.
In the case of `Cc1cc(OCC(=O)NCCCN2CCOCC2)c2c(C)cc(=O)oc2c1`, the inhibition was 3.65%.
For `O=C(Cc1c(Cl)cccc1Cl)N1CCN(Cc2ccccc2)CC1`, the inhibition was 7.3%.
With `C/C(=N\NC(=O)c1ccc(Cn2cc(Br)cn2)o1)c1cccc(NC(=O)C(C)(C)C)c1` the inhibition was -8.27%.
With `COc1cccc(CN(C)CC(=O)Nc2ccccc2C(=O)Nc2ccccc2)c1OC` the inhibition was -3.55%.
For `CN(CC(=O)Nc1ccc(F)cc1)C(=O)COC(=O)c1cc(S(=O)(=O)N(C)C)ccc1N1CCCC1`, the inhibition was 0.17%.
In the case of `Cc1cc(C)c2cc(C(=O)Nc3ccc4c(c3)OCO4)[nH]c2c1`, the inhibition was -1.94%.
In the case of `CCc1ccc2[nH]c(C(=O)Nc3ccc(C)c(F)c3)cc2c1`, the inhibition was 6.38%.
For `Cc1cccc(NC(=O)C2CCN(S(=O)(=O)c3c(C)noc3C)CC2)c1`, the inhibition was 8.96%.
With `c1cc[n+](CCC[n+]2ccccc2)cc1` the inhibition was 1.9%.
In the case of `c1cc[n+](CCCC[n+]2ccccc2)cc1`, the inhibition was -7%.
In the case of `O=C(Nc1ccc(F)cc1)c1cnc(-c2ccccc2)nc1-c1ccccc1`, the inhibition was -11.2%.
Molecule `CCCOc1ccc2[nH]c(C(=O)N/N=C/c3cc(OC)c(OC)c(OC)c3)cc2c1` has an inhibition of 4.27%.
`CCOc1ccc(CCNC(=O)Cc2ccc(NC3=NC4CS(=O)(=O)CC4S3)cc2)cc1` (centres undefined) showed an inhibition of -10.9%.
Work on `COCCn1c(=NC(=O)CSC(C)=O)sc2cc(OC)ccc21` yielded an inhibition of -1.47%.
Work on `CS(=O)(=O)c1ccc(C(=O)NCc2ccccc2F)cc1` yielded an inhibition of -1.2%.
Work on `CS(=O)(=O)c1ccc(C(=O)NC(Cc2ccccc2)c2ccccc2)cc1` (centres undefined) yielded an inhibition of -2.61%.
Molecule `Cn1cc(C(=O)N2CCCCC2)c2ccccc21` has an inhibition of 5.24%.
`CCCCC[C@@H]1C=C(C(=O)O)[C@H](c2cccc(C)c2)N1S(=O)(=O)c1ccc(C)cc1` showed an inhibition of 9.09%.
For `S=C(NCCNC(=S)Nc1ccccc1)Nc1ccccc1`, the inhibition was -0.85%.
`COc1ccc(C(CNc2nc(-c3cccnc3)nc3ccccc23)N(C)C)cc1` (centres undefined) showed an inhibition of -3.31%.
With `COC(=O)C1=C(C)N(C)C(=S)NC1c1c(OC)ccc2ccccc12` (centres undefined) the inhibition was 8.17%.
With `O=C1NCN(c2ccccc2)C12CCNCC2` the inhibition was -2.9%.
For `O=C1NCN(c2ccccc2)C12CCN(c1nnnn1-c1ccccc1)CC2`, the inhibition was -2.38%.
For `COc1ccc(S(=O)(=O)N(C)CC(=O)NC2CCCC2)cc1OC`, the inhibition was -0.73%.
For `Cc1ccc(-c2ccccc2NC(=O)C2C3C=CC(C3)C2C(=O)O)o1` (centres undefined), the inhibition was 3.02%.
`CC(=O)Nc1cccc(NC(=O)C2C3C=CC(C3)C2C(=O)O)c1` (centres undefined) showed an inhibition of 1.17%.
In the case of `CCCCOc1ccc(C(=O)N2CCN(c3ccc(N4CCOCC4)nn3)CC2)cc1`, the inhibition was 37.3%.
`CNC1=C([N+](=O)[O-])CC([N+](=O)[O-])=C(N2CCNCC2)N1C` gave an inhibition of 1.39%.
With `Cc1nn(Cc2ccccc2)c(Cl)c1C(=O)OCC(=O)NC(=O)NC12CC3CC(CC(C3)C1)C2` the inhibition was 3.45%.
`CC1CCc2nc3ccccc3c(C(=O)OCC(=O)NC3CCS(=O)(=O)C3)c2C1` (centres undefined) showed an inhibition of 9.92%.
In the case of `Cc1c2ccccc2nc2ccccc12`, the inhibition was 21.6%.
In the case of `CCOC(=O)c1cc(-c2ccc(N3CCOCC3)cc2)nn1-c1ccccc1C(=O)O`, the inhibition was -2.68%.
For `CCOC(=O)c1cc(-c2ccc(N3CCOCC3)cc2)nn1-c1ccc(F)cc1F`, the inhibition was 30.5%.
In the case of `COc1ccccc1N1CCN(c2nnc(-c3ccc(F)cc3)c3ccccc23)CC1`, the inhibition was -0.63%.
Molecule `COc1cc(C(=O)N/C(=C\c2cn(S(=O)(=O)N(C)C)c3ccccc23)C(=O)N2CCCC2)cc(OC)c1OC` has an inhibition of 7.41%.
In the case of `COc1cc(/C=N/n2cc(-c3ccccc3)[nH]c2=S)cc(OC)c1O`, the inhibition was -4.41%.
